Measured values from PubChem BioAssay (NCI).
Compounds without any hit were thinned out: in the full panel of roughly 83,000, 20% have a hit.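 Growth was measured after 48 h exposure to one concentration of compound in 96-well plates. Values under 10 count as active.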 Values without a mark were called inactive. Active and inactive are the calls of the source.

System: SNB-19 CNS
Test: NCI-60 one-dose screen, 48 h (100 = growth as untreated, 0 = no growth, -100 = all killed)
Conditions: 10 µM unless noted

SMILES | growth
O=Cc1ccc([N+](=O)[O-])s1 | 91.4%
CC(C)(C)n1cc(-c2ccnc(NCCCNS(=O)(=O)c3ccc(F)cc3)c2)c(-c2cccc(F)c2)n1 | 72.7%
O=C1C(Cl)=C(Nc2ccc(O)cc2)C(=O)N1Cc1ccc(Cl)cc1 | 69.5%
COc1cc(CNC(=O)CCCC/C=C/C(C)C)ccc1OCc1nnc(Nc2ccc([N+](=O)[O-])cc2)o1 | 54%
O=C(N/N=C/c1ccc(F)cc1)c1ccc(C(F)(F)F)nc1Nc1cccc(C(F)(F)F)c1 | 18.4%
C=C(C)[C@@H]1CC[C@]2(C(=O)NCCNCCN)CC[C@]3(C)[C@H](CC[C@@H]4[C@@]5(C)C/C(=C/c6ccncc6)C(=O)C(C)(C)[C@@H]5CC[C@]43C)[C@@H]12 | 90.2%
O=C(COc1ccc(-c2nc3ccccc3[nH]2)cc1)N=Nc1c(O)[nH]c2ccc(Cl)cc12 | 56.5%
C/C(=N/O)c1ccc(F)cc1 | 87.8%
COc1ccc(C2=Nc3c/c(=C\c4c(O)[nH]c5ccc(Cl)cc45)ccc3=N2)cc1 | 65%
CCOC(=O)c1cnc2ccccc2c1Cl | 99.2%
CCCc1cc(NC)nc(S(=O)(=O)CC)n1 | 102%
COc1ccc(/C=C2\C(=O)N=C3N2NC(c2cc(Br)ccc2O)C=C(C)N3c2ccccc2)cc1 (stereo not given) | 93.8%
O=S(=O)(NCCNc1nccc(-c2c(-c3cccc(F)c3)nc3occn23)n1)c1ccc(Br)cc1 | 93.3%
CCn1cc(C(=O)N/N=C/c2cccs2)c(=O)c2cc(F)c(N3CCNC(C)C3)c(F)c21 (stereo not given) | 73%
Cn1c(=O)c2[nH]c(N/N=C/c3ccccc3Br)nc2n(C)c1=O | 109%
CCCCCCNC(=O)Oc1ccc(/C(=C(/C)Cc2ccc(OC)cc2)c2ccc(OCCCN(C)C)cc2)cc1 | 45.7%
O=C(OCc1ccc2cccc(O)c2n1)N1CCN(C(=O)c2cc3cc(F)ccc3[nH]2)CC1 | 47.1%
CC(=O)[C@@H]1CCC=C2CC[C@]3(C)[C@@H](CC[C@@H]4[C@@]5(C)CCCNC(C)(C)[C@@H]5CC[C@]43C)[C@H]21 | -77.2% (active)
O=c1oc2ccc([N+](=O)[O-])cc2cc1Br | 108%
S=C(Nc1ccc(-c2nc(N3CCOCC3)c3cccn3n2)cc1)Nc1cccnc1 | 32.2%

SMILES | growth
O=C1/C(=C/c2ccc(-c3ccc(Br)cc3)o2)SC(=S)N1CCc1ccc(O)cc1 | 85.5%
CCOC(=O)CSc1ncnc2c1c(-c1ccccc1)c(-c1ccccc1)n2-c1ccc(C)cc1 | 63.4%
CCNc1cc(-c2cccc(OC(F)(F)F)c2)nc2ccc(N3CCCC3)cc12 | 27%
CCCCNC(=O)Oc1ccc(/C(=C(/CC)Cc2ccccc2)c2ccc(OCCN3CCCCCC3)cc2)cc1 | 45.2%
COc1ccc(-c2nc3c(c(-c4ccccc4)nn3-c3ccccc3)c(-c3ccc(N4CCOCC4)cc3)c2C#N)cc1 | 103%
COc1cc(-c2csc(NC(=O)c3cc(-n4cnc(C)c4)cc(C(F)(F)F)c3)n2)cc(OC)c1OC | 62.2%
COc1cc(CNS(=O)(=O)c2ccc(C)cc2)ccc1OCc1cn(-c2ccc(Br)cc2)nn1 | 104%
Nc1ncnc2c1N=C(c1ccc3c(c1)OCO3)CC(c1ccc([N+](=O)[O-])cc1)N2 (stereo not given) | 86.6%
COc1ccc(-c2nc3c(c(-c4ccccc4)nn3-c3ccccc3)c(-c3ccc(N4CCN(C)CC4)cc3)c2C#N)cc1 | 95.2%
CCOC(=O)C(=Cc1cccc(Cl)c1)C(=O)OCC | 51.5%
O=C1NC(=O)c2c1c1c3ccccc3ccc1c1[nH]c3ccc(Br)cc3c21 | 23.8%
CC1(c2ccccc2O)NN=C(/N=C/c2cccc([N+](=O)[O-])c2)N1C(Cc1c[nH]c2ccccc12)C(=O)O (stereo not given) | 96.9%
CCOP(=O)(OCC)c1nc(-c2ccccc2)oc1NCc1cccnc1 | 97.5%
CCOC(=O)c1cn2ncnc(Oc3ccc(NC(=O)NC4CCCCC4)c(Cl)c3)c2c1C | 66.1%
COC(=O)c1cc(-c2ccccc2)[nH]c1N/N=C/c1c(Cl)cccc1Cl | 13.6%
COc1ccc(-c2nnc(-c3ccc4c(c3)nc(-c3ccncc3)n4C3CCCCC3)o2)cc1 | 89.4%
CC(C)(C)c1cc(-c2nc3ccc(N4CCN(S(C)(=O)=O)CC4)cc3[nH]2)cc(C(C)(C)C)c1O | 104%
CCCCN1C(=O)/C(=c2\sc3n(c2=O)C2C(NN=3)N(CC)C(=O)N2CC)c2ccccc21 (stereo not given) | 25%
N#Cc1nn(-c2cc(=O)[nH]c3ccc(Cl)cc23)c(N)c1C#N | 98.8%
Cc1ccc(-n2c(=S)[nH]c3sc4c(c3c2=O)CCC(=O)C4)cc1 | 30.9%
